In PubChem BioAssay (Tox21):
Records with an inconclusive call do not appear. Values without a mark were called inactive. Calls of active or inactive are those of the source. Calls come from the whole dose curve.

Test: qHTS assay to identify small molecule agonists of the hypoxia (HIF-1) signaling pathway - cell viability counter screen (AID 1224844); note: nearly all actives have a fitted effect of over 50% in size
Settings: HRE-bla ME-180 viability, CellTiter-Glo luminescence, 17 h; series mostly up to 76.8 µM
Source text: National Center for Advancing Translational Sciences [NCATS]
NIH Chemical Genomics Center [NCGC]
U.S. Environmental Protection Agency [EPA]
National Institutes of Environmental Health Sciences [NIEHS]
National Toxicology Program [NTP]
U.S. Food and Drug Administration [FDA]
Hypoxia-inducible factor-1 (HIF-1) is the major hypoxia-regulated transcription factor that controls cellular responses to low oxygen concentration. HIF-1 is composed of two subunits: hypoxia responsive HIF-1-alpha and constitutively expressed HIF-1-beta, which is also known as aryl hydrocarbon receptor nuclear translocator. During hypoxic conditions, HIF-1-alpha heterodimerizes with HIF-1-beta and translocates into the nucleus where the HIF-1 complex binds to the hypoxia-response element (HRE) and activates expression of target genes such as VEGF (vascular endothelial growth factor). The HIF-1 pathway is essential to normal growth and development, and is involved in the pathophysiology of cancer, inflammation, and ischemia.
Using a beta-lactamase reporter-gene under control of the hypoxia response element, a cell-based assay [CellSensor(TM) HRE-bla ME-180 from Life Technologies, Carlsbad, CA] was used to measure hypoxia-induced signaling. Tox21 10K library compounds were measured for their ability to induce the reporter gene activity. The cytotoxicity of the Tox21 compound library against HRE-bla ME-180 cell line was tested in parallel by measuring cell viability using CellTiter-Glo assay (Promega, Madison, WI) in the same assay wells.
Tox21 Assay Protocol Summary:
HRE-bla ME-180 cells were dispensed at 2,000 cells per well in 6 uL of assay medium containing 0.5% dialyzed FBS into black wall/clear-bottom 1536-well plates using a Multidrop Combi (Thermo Scientific, Waltham, MA) dispenser. After the assay plates were incubated at 37C and 5% CO2 for 5 hrs, 23 nL of compounds dissolved in DMSO, positive controls or DMSO only was transferred to each well of the assay plate using a Pintool station (Kalypsys, San Diego, CA). The assay plates were incubated at 37C and 5% CO2 for 17 hrs. One uL of LiveBLAzerTM B/G FRET substrate (CCF4-AM) (Life Technologies) was added to each well using a Flying Reagent Dispenser (FRD, Aurora Discovery, San Diego, CA). After 2 hr incubation at room temperature, fluorescence intensity (405 nm excitation, 460 nm and 530 nm emissions) was measured using an Envision plate reader (PerkinElmer, Shelton, CT). For cytotoxicity, 4 ul/well of CellTiter-Glo reagent was added into the assay plates using an FRD. After 30 min incubation at room temperature, the luminescence intensity was measured using a ViewLux plate reader (PerkinElmer).
% is set by controls: 0 for no effect and ±100 for the full control effect.

Compound	outcome	activity change, negative = cytotoxicity
CCOC(=O)C(=O)c1csc(NC=O)n1	inactive	
CC1=NN(c2ccc(S(=O)(=O)O)cc2)C(=O)C1N=Nc1ccccc1 (stereo not given)	inactive	
C1=C\CC/C=C\CC/1	inactive	
N#CCCOCCOCCC#N	inactive	
CCC(=O)c1ccc(O)cc1	inactive	
O=C(O)Cc1cccc(-c2cc(CCCCCCc3ccc(O[C@H]4O[C@H](CO)[C@@H](O)[C@H](O)[C@@H]4O)c(-c4cccc(CC(=O)O)c4)c3)ccc2O[C@H]2O[C@H](CO)[C@@H](O)[C@H](O)[C@@H]2O)c1		6.42% [at 0.29 µM]
NS(=O)(=O)c1cc2c(cc1Cl)NC(CC1CCCC1)NS2(=O)=O (stereo not given)	inactive	
C=C[C@@H](C)CCC=C(C)C	inactive	
CC1CCC(C(C)(C)S)C(=O)C1 (stereo not given)	inactive	
CN(C)CCOCCN(C)CCO	inactive	
CCC(C)(C)C1CCC(=O)CC1	inactive	
Nc1ccc(C(=O)OCC(O)CO)cc1 (stereo not given)	inactive	
C=CCOc1c(Br)cc(C(C)(C)c2cc(Br)c(OCC=C)c(Br)c2)cc1Br	inactive	
CC(C)COC(=O)CC(C(=O)OCC(C)C)S(=O)(=O)O (stereo not given)	inactive	
CCCCCC1Nc2cc(C(F)(F)F)c(S(N)(=O)=O)cc2S(=O)(=O)N1 (stereo not given)	inactive	
CC(C)CCC(=O)CCC(C)C	inactive	
NS(=O)(=O)c1ccc(Cl)c(S(N)(=O)=O)c1	inactive	
CCCCCCCCCCC	inactive	
CCOC(=O)C(C)(C)C	inactive	
CC(C)CCCCCCOC(=O)C1CCCCC1C(=O)OCCCCCCC(C)C (stereo not given)	inactive	

Compound	outcome	activity change, negative = cytotoxicity
CC(=O)Nc1ccc(C)cc1	inactive	
NS(=O)(=O)c1ccccc1OC(F)(F)F	inactive	
COC(=O)CCC(=O)O	inactive	
c1ccccc1	inactive	
O=C(/C=C/c1ccccc1)NCCO	inactive	
COc1cc2c(Nc3ccc(Br)cc3F)ncnc2cc1OCC1CCN(C)CC1	inactive	
O=C(Nc1cccc(C2=NCCN2)c1)Nc1cccc(C2=NCCN2)c1		3.42% [at 15.8 µM]
CCCO	inactive	
Oc1ccccc1Cc1ccccc1O	inactive	
O=C(CN1CCN(Cc2ccc3c(c2)OCO3)CC1)N1c2ccccc2Sc2ccccc21	inactive	
C=C(C)[C@@H]1CC[C@@H](C)C[C@@H]1O	inactive	
CC(=O)OC(C)(C)Cc1ccccc1	inactive	
CCCCCCCCC(=O)OCC	inactive	
CCCCC(CC)COC(=O)c1ccccc1 (stereo not given)	inactive	
C[CH2][Ge]([Cl])([CH2]C)[CH2]C	inactive	
c1ccc(CNc2ncnc3nc[nH]c23)cc1	inactive	
O=C(O)C(=O)Nc1cccc(-c2nn[nH]n2)c1	inactive	
F[Si-2](F)(F)(F)(F)F	inactive	
CCCCOC(=O)C(=O)OCCCC	inactive	
Cc1oc(=O)oc1CN1CCN(c2cc3c(cc2F)c(=O)c(C(=O)O)c2n3C(C)S2)CC1 (stereo not given)	inactive	
